According to PubChem BioAssay AID1159580 (chemical genetic matrix, 2015):
The whole screen tested about 5,500 compounds, of which about 2,000 (36%) were called active. Another 18% or so got no clear call; they are omitted. Cut-off read from the data, not from the text of the source: active = normalized growth mostly below about 0.91 (no sharp cut-off); inconclusive = no clear call, values can overlap the other calls; inactive = mostly above about 0.92. The list shows a part of the results.

Test: chemical genetic growth profiling, strain panel (AID 1159580);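 note: tested at 20 µM; growth read once vehicle control cultures reached saturation at 30 °C; 1 = growth at the plate median or of vehicle wells; lower values mean less growth of the strain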
Conditions: growth OD

Measured: normalized growth

c1ccc(OCCOc2ccccn2)nc1
inactive: S. cerevisiae deletion strains, locus YAL013W, strain DEP1, stronger effect = lower value 1.03 | S. cerevisiae deletion strains, locus YBR229C, strain ROT2, stronger effect = lower value 0.999 | S. cerevisiae deletion strains, locus YCL061C, strain MRC1, stronger effect = lower value 0.992 | S. cerevisiae deletion strains, locus YDL101C, strain DUN1, stronger effect = lower value 1.01 | S. cerevisiae deletion strains, locus YDL134C, strain PPH21, stronger effect = lower value 0.994 | S. cerevisiae deletion strains, locus YDR150W, strain NUM1, stronger effect = lower value 0.972 | S. cerevisiae deletion strains, locus YEL061C, strain CIN8, stronger effect = lower value 1 | S. cerevisiae deletion strains, locus YGR078C, strain PAC10, stronger effect = lower value 1 | S. cerevisiae deletion strains, locus YHR030C, strain SLT2, stronger effect = lower value 1.06 | S. cerevisiae deletion strains, locus YHR087W, strain rtc3, stronger effect = lower value 0.992 | S. cerevisiae deletion strains, locus YJR043C, strain POL32, stronger effect = lower value 0.995 | S. cerevisiae deletion strains, locus YJR075W, strain HOC1, stronger effect = lower value 1 | S. cerevisiae deletion strains, locus YKL190W, strain CNB1, stronger effect = lower value 0.998 | S. cerevisiae deletion strains, locus YLR039C, strain RIC1, stronger effect = lower value 0.999 | S. cerevisiae deletion strains, locus YLR058C, strain SHM2 (second series), stronger effect = lower value 0.996 | S. cerevisiae deletion strains, locus YLR085C, strain ARP6, stronger effect = lower value 1 | S. cerevisiae deletion strains, locus YLR262C, strain YPT6, stronger effect = lower value 1.05 | S. cerevisiae deletion strains, locus YML094W, strain GIM5, stronger effect = lower value 1.01 | S. cerevisiae deletion strains, locus YMR219W, strain ESC1, stronger effect = lower value 1.01 | S. cerevisiae deletion strains, locus YMR263W, strain SAP30, stronger effect = lower value 0.985 | S. cerevisiae deletion strains, locus YMR307W, strain GAS1, stronger effect = lower value 0.959 | S. cerevisiae deletion strains, locus YNL128W, strain TEP1, stronger effect = lower value 1 | S. cerevisiae deletion strains, locus YNL153C, strain GIM3, stronger effect = lower value 0.997 | S. cerevisiae deletion strains, locus YNL298W, strain CLA4 (second series), stronger effect = lower value 0.978 | S. cerevisiae deletion strains, locus YNL322C, strain KRE1, stronger effect = lower value 1.01 | S. cerevisiae deletion strains, locus YNR030W, strain Alg12, stronger effect = lower value 1 | S. cerevisiae deletion strains, locus YPL055C, strain LGE1, stronger effect = lower value 0.982 | S. cerevisiae deletion strains, locus YPL241C, strain CIN2, stronger effect = lower value 0.988 | S. cerevisiae deletion strains, locus YPR135W, strain CTF4, stronger effect = lower value 1.13 | S. cerevisiae strains, strain wild type, stronger effect = lower value 1
